# Source: PubChem BioAssay (NCATS)
# Several values for one entry are separate records, joined by “and”; a condition that tells them apart may be missing. Identical values can stand only once. Results filed as inconclusive are left out. A call without a number means that no potency is given here. Activity calls are given as the source filed them. Unless noted, calls follow the shape of the dose curve; as a rule, active = well fitted curve in the direction sought with a large enough effect; inconclusive = small, poorly fitted or top-dose-only effect, or another doubt; inactive = no such curve, though single readings can be large; an effect the other way counts as inactive or inconclusive.
# Experiments:
# [1] = target: Estrogen receptor (Homo sapiens) (UniProt P03372); assay: qHTS assay for small molecule antagonists of estrogen receptor alpha signaling (AID 588513; active = well fitted curve in the direction sought with a large enough effect in the signal ratio, with a control signal flat, not every such curve was filed as active; the % refers to the signal ratio)
# Outline: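 Beta-lactamase reporter, antagonist mode, HEK 293 GripTite cells; 0.5nM E2 stimulus, 18 h, 37 C; CCF4 dye 2 h RT; fluorescence. IC50 and efficacy from Hill fits, normalized to E2 and DMSO.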
# [2] = target: Estrogen receptor (Homo sapiens) (UniProt P03372); assay: qHTS assay for small molecule agonists of estrogen receptor alpha signaling (AID 588514; calls by dose curve; also: nearly all actives have a fitted effect of over 70% in size)
# Outline: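 Reporter-gene assay. […] controls beta-lactamase in HEK 293 GripTite cells; after 18 hrs with compound, CCF4 substrate is added for 2 hrs and fluorescence is read.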
# [3] = target: Androgen receptor (Homo sapiens) (UniProt P10275); assay: qHTS assay for small molecule agonists of androgen receptor signaling (AID 588515; active = well fitted curve in the direction sought with a large enough effect in the signal ratio, with a control signal flat; the % refers to the signal ratio); settings: AR-UAS-bla HEK293, beta-lactamase ratio, agonist 16 h; stronger effect = higher value
# Outline: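 EC50 and efficacy came from Hill fits of titrations (up to 92 uM) normalized to 30 nM R1881 as 100% and DMSO as 0%. Compound exposure was 16 h at 37 C on AR-UAS-bla HEK293 cells, with a 405/460/530 nm CCF4 fluorescence read.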
# [4] = target: Androgen receptor (Homo sapiens) (UniProt P10275); assay: qHTS assay for small molecule antagonists of androgen receptor signaling (AID 588516; active = well fitted curve in the direction sought with a large enough effect in the signal ratio, with a control signal flat, not every such curve was filed as active; the % refers to the signal ratio)
# Outline: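 HEK293 AR-UAS-bla cells, 10% dialyzed FBS medium; cpd titration + R1881 10 nM final, 16 h 37 C; CCF4 2 h RT; FRET ratio; IC50/efficacy via Hill fit.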
# [5] = target: Glucocorticoid receptor (Homo sapiens) (UniProt P04150); assay: qHTS assay for small molecule agonists of glucocorticoid receptor signaling (AID 588532; active = well fitted curve in the direction sought with a large enough effect in the signal ratio, with a control signal flat; the % refers to the signal ratio); settings: HeLa MMTV-bla, beta-lactamase ratio, agonist, 18 h; activation: stronger effect = higher value, percent of dexamethasone control, DMSO zero
# Outline: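 Quantitative HTS using CellSensor MMTV-bla HeLa cells in charcoal/dextran-treated serum; compounds tested up to 92 uM. After 18 h at 37 C, CCF4 dye reported reporter induction.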
# [6] = target: Peroxisome proliferator-activated receptor gamma (Homo sapiens) (UniProt P37231); assay: qHTS assay for small molecule agonists of peroxisome proliferator-activated receptor gamma signaling (AID 588536; active = well fitted curve in the direction sought with a large enough effect in the signal ratio, with a control signal flat, not every such curve was filed as active; the % refers to the signal ratio)
# Outline: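 Test agents, titrated, stimulated HEK293 UAS-bla cells overnight (16 h, 37 C). Substrate CCF4 was then added for two hours at room temperature before fluorescence reading.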
# [7] = target: Peroxisome proliferator-activated receptor gamma (Homo sapiens) (UniProt P37231); assay: qHTS assay for small molecule antagonists of peroxisome proliferator-activated receptor gamma signaling (AID 588537; active = well fitted inhibition curve with a large enough effect in the signal ratio, with a control signal flat, not every such curve was filed as active; the % refers to the signal ratio;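 also: reporter cells co-stimulated with 50 nM rosiglitazone agonist during compound treatment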)
# Outline: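 Inhibitors of agonist-stimulated UAS-bla reporter activity were sought in HEK293 cells; rosiglitazone (50 nM) defined full signal and DMSO baseline. Curves fitted to Hill model gave IC50 and efficacy.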
# [8] = target: Vitamin D3 receptor (Homo sapiens) (UniProt P11473); assay: qHTS assay for small molecule antagonists of vitamin D receptor signaling (AID 588541; calls by dose curve;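 also: receptor activated by calcitriol during compound treatment; series mostly up to about 77 µM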)
# Outline: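 Antagonist-mode beta-lactamase reporter assay: HEK293T VDR-UAS-bla cells were exposed to titrated compound alongside 1-alpha,25-dihydroxyvitamin D3 at 3 nM final for 16 h. Values were normalized to the 50 nM agonist control and DMSO basal, with IC50 and efficacy from Hill equation fits.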
# [9] = target: Vitamin D3 receptor (Homo sapiens) (UniProt P11473); assay: qHTS assay for small molecule agonists of vitamin D receptor signaling (AID 588543; calls by dose curve)
# Outline: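 β-lactamase reporter, VDR-UAS-bla HEK293T, agonist mode. Cells plated 5 h at 37 °C, compound titration 16 h at 37 °C, CCF4 dye 2 h RT, ratio 460/530 nm. Hill fit → EC50, efficacy vs 50 nM 1α,25-(OH)2D3.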
# [10] = qHTS assay for small molecule agonists of retinoid X receptor alpha signaling (AID 588544; calls by dose curve); settings: HEK293T RXRa-UAS-bla, beta-lactamase reporter, 18 h; 530 nm emission
# [11] = target: Retinoic acid receptor RXR-alpha (Homo sapiens) (UniProt P19793); assay: as above
# [12] = target: Thyroid hormone receptor beta (Homo sapiens) (UniProt P10828); assay: qHTS assay for small molecule agonists of thyroid hormone receptor beta signaling (AID 588545; calls by dose curve)
# Outline: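 Agonist activity was read as beta-lactamase CCF4 fluorescence (405 ex, 460/530 em), scaled between DMSO (0%) and 10 nM T3 (100%), then Hill-fitted for EC50 and efficacy. HEK 293 TR-UAS-bla cells in 2% charcoal/dextran FBS medium were exposed 18 h at 37 C.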
# [13] = qHTS assay for small molecule antagonists of retinoid X receptor alpha signaling (AID 588546; active = well fitted inhibition curve with a large enough effect in the signal ratio, with a control signal flat, not every such curve was filed as active; the % refers to the signal ratio;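 also: cells stimulated with 9-cis-retinoic acid as agonist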); settings: HEK293T RXRa-UAS-bla, beta-lactamase ratio, antagonist mode; measured here: W530 green channel, cytotoxicity proxy
# Outline: (§1)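 Beta-lactamase reporter inhibition, read as CCF4 fluorescence ratio (ex 405, em 460/530 nm) after 2 h at RT. HEK293T UAS-bla cells, 2500/well, were stimulated with 9-cis-RA at 500 or 100 nM final alongside test compound for 18 h at 37 C.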
# [14] = target: Retinoic acid receptor RXR-alpha (Homo sapiens) (UniProt P19793); assay: as above; settings: HEK293T RXRa-UAS-bla, beta-lactamase ratio, antagonist mode
# Outline: as §1
# [15] = target: Thyroid hormone receptor beta (Homo sapiens) (UniProt P10828); assay: qHTS assay for small molecule antagonists of thyroid hormone receptor beta signaling (AID 588547; active = well fitted inhibition curve with a large enough effect in the signal ratio, with a control signal flat, not every such curve was filed as active; the % refers to the signal ratio;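 also: cells stimulated with 0.4 nM T3 agonist during compound exposure; series mostly up to about 77 µM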); settings: TR-UAS-bla HEK293, beta-lactamase ratio, antagonist mode, 18 h
# Outline: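 Inhibition of T3-driven (0.4nM final) beta-lactamase reporter activity was measured over 0.59 nM to 92 uM compound after 18 h at 37 C. The cells were GripTite HEK293 TR-UAS-bla in charcoal/dextran-stripped serum, with CCF4 ratio read-out and IC50 from Hill fits.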
# [16] = qHTS assay for small molecule activators of the p53 signaling pathway (AID 651743; active = well fitted activation curve with a large enough effect in the signal ratio, not every such curve was filed as active; the % refers to the signal ratio; also: series mostly up to about 92 µM); settings: HCT-116 p53RE-bla, beta-lactamase FRET ratio, 16 h; activation: stronger effect = higher value
# Outline: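 Screen for p53 pathway agonists uses stably transfected p53RE-bla HCT-116 cells, 4,000 per well, treated 16 h at 37 C with compounds in DMSO.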
# [17] = qHTS assay for environmental chemicals that activate the Aryl hydrocarbon Receptor (AhR) signaling pathway (AID 651777); settings: 1A2-DRE human hepatoma cells, luciferase, 24 h; activation: stronger effect = higher value; also: nearly all actives have a fitted effect of over 15% in size
# Outline: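 Human hepatoma 1A2-DRE cells stably carrying a DRE/CYP1A2 promoter–luciferase reporter, 1,200 cells/well, exposed to compound 24 hr at 37 C. Luciferase read by One-Glo luminescence after 30 min at room temperature; increased signal marks AhR activation.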
# [18] = target: Peroxisome proliferator-activated receptor alpha (Homo sapiens) (UniProt Q07869); assay: qHTS assay for small molecule agonists of the peroxisome proliferator-activated receptor alpha (PPARalpha) signaling pathway (AID 651778); settings: PathHunter PPARalpha complementation, chemiluminescence, 6 h; max response: stronger effect = higher value
# Outline: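 Chemiluminescence from complemented enzyme reported PPARalpha activation in cells after 6 hr of compound treatment at 37 C. The detection reagent was incubated for 60 min at room temperature, and compounds were scored as agonists.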
# [19] = qHTS assay for small molecule agonists of the antioxidant response element (ARE) signaling pathway measured by Nrf2-dependant transcriptional activity (AID 720636; active = well fitted curve in the direction sought with a large enough effect in the repeat runs; an effect the other way counts as inactive or inconclusive)
# Outline: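 ARE-luc HepG2 cells carrying an Nrf2-responsive luciferase reporter, in medium with 1% dialyzed FBS, exposed to compound for 16 hr at 37 C, 5% CO2. Luminescence read 30 min after ONE-Glo addition.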
# [20] = qHTS assay for small molecule agonists of the antioxidant response element (ARE) signaling pathway measured by Nrf2-dependant transcriptional activity - cell viability counter screen (AID 720653; active = well fitted curve in the direction sought with a large enough effect in the repeat runs; an effect the other way counts as inactive or inconclusive); settings: ARE-bla HepG2 viability, CellTiter-Glo ATP luminescence, 16 h; max response: stronger effect = lower value
# Outline: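 Cytotoxicity counter screen: intracellular ATP quantified by CellTiter-Glo luminescence in the same ARE-bla HepG2 plates, after 16 h compound exposure and a 2 h beta-lactamase substrate step.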
# [21] = qHTS assay for cell viability of HEK293 cells (AID 743288); settings: ATP luminescence (CellTiter-Glo), 18 h; max response: stronger effect = lower value; also: nearly all actives have a fitted effect of over 50% in size
# Outline: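 Environmental chemicals tested in qHTS format against parental HEK293 cells; 18 h treatment, 37 C; read-out ATP luminescence (CellTiter-Glo), 30 min RT development.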
# [22] = qHTS assay for cell viability of the p53RE-bla HCT-116 cell line (AID 743292); also: nearly all actives have a fitted effect of over 55% in size
# Outline: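 CellSensor p53RE-bla HCT-116 cells (4,000/well) pre-incubated 5 h at 37 C, then exposed to compounds in DMSO for 16 h at 37 C. Viability read as ATP content by CellTiter-Glo luminescence after 30 min at room temperature.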
# [23] = target: Nuclear receptor subfamily 1 group I member 2 (Rattus norvegicus) (UniProt Q9R1A7); assay: qHTS assay for small molecule activators of the rat pregnane X receptor (rPXR) signaling pathway (AID 651751; call rule not given here); settings: rPXR reporter cells, luciferase (One-Glo), 24 h
# [24] = qHTS assay for small molecule activators of the human pregnane X receptor (PXR) signaling pathway (AID 720659; call rule not given here)
# Sequence of Vitamin D3 receptor (Homo sapiens) (P11473 whole entry, looked up): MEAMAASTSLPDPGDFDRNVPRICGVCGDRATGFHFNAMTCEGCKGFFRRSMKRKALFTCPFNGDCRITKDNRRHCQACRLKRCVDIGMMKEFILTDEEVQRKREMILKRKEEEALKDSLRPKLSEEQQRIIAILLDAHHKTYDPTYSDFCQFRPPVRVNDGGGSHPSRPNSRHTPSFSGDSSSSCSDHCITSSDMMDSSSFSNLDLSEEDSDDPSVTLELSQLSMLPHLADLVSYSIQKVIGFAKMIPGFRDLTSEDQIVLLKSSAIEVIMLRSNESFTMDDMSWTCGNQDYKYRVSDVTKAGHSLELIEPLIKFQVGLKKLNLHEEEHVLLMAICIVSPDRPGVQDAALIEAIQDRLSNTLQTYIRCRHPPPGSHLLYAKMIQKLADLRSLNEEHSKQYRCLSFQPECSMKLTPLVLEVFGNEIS
# Sequence of Thyroid hormone receptor beta (Homo sapiens) (P10828 whole entry, looked up): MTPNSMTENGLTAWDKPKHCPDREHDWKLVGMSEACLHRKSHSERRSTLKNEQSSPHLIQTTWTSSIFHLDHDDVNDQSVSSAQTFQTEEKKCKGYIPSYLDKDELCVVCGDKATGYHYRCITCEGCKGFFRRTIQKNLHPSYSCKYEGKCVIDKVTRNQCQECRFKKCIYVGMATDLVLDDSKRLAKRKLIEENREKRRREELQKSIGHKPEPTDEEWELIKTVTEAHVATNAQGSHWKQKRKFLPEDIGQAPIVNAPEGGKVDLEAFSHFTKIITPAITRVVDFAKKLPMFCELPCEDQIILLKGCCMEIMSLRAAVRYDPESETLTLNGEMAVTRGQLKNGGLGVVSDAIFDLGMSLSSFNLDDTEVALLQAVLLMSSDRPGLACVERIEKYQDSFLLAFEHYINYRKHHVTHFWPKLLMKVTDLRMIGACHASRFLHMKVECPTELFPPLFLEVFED
# Sequence of Estrogen receptor (Homo sapiens) (P03372 whole entry, looked up): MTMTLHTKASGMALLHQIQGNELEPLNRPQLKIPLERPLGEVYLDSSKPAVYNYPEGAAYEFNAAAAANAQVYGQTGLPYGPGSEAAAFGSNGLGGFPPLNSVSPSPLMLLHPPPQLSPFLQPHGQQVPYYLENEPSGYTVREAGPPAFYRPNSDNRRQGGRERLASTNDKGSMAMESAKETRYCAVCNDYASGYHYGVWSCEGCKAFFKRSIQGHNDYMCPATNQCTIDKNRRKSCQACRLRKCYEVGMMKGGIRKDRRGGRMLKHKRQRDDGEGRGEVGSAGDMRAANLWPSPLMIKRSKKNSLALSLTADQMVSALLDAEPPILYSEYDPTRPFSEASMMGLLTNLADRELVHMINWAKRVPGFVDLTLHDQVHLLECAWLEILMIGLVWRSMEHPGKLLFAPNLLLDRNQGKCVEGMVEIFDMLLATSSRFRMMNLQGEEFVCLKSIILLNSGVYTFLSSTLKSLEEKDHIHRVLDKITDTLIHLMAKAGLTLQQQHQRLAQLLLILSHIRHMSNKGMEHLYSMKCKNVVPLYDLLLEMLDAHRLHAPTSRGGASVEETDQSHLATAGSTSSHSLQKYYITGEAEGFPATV
# Sequence of Androgen receptor (Homo sapiens) (P10275 whole entry, looked up): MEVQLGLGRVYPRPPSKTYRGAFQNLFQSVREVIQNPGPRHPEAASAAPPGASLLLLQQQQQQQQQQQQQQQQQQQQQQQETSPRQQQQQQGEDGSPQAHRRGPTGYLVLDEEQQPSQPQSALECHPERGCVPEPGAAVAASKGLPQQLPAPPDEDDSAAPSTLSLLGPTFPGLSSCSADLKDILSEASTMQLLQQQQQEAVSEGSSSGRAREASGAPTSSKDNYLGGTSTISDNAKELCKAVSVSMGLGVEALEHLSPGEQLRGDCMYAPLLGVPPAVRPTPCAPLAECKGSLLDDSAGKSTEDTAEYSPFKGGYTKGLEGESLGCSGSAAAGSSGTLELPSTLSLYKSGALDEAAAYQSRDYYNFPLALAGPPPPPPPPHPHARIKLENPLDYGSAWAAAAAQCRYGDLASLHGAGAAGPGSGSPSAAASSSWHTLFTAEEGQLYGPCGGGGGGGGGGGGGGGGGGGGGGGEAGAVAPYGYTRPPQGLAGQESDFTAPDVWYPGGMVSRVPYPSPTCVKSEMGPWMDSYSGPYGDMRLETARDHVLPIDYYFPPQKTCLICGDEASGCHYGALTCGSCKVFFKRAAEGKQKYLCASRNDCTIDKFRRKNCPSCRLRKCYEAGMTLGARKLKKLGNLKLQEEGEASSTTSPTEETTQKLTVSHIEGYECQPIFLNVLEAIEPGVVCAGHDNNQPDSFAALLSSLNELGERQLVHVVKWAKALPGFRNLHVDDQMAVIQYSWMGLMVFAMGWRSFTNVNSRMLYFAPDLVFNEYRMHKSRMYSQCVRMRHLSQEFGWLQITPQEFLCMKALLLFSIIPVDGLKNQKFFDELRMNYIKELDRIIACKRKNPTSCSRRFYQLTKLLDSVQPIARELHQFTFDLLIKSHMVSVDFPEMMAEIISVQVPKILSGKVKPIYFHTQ
# Sequence of Retinoic acid receptor RXR-alpha (Homo sapiens) (P19793 whole entry, looked up): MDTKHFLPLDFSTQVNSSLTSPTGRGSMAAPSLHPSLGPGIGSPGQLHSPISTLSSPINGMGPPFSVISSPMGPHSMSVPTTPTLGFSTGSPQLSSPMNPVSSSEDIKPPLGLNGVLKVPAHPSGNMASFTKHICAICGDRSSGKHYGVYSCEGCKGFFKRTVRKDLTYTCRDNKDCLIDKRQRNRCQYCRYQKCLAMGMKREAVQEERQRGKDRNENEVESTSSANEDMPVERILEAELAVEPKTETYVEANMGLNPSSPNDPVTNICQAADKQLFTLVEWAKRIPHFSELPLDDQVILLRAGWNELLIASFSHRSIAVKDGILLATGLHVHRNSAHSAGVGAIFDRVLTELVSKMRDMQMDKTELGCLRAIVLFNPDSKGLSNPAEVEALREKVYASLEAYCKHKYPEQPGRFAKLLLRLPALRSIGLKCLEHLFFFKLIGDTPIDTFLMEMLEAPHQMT
# Sequence of Peroxisome proliferator-activated receptor gamma (Homo sapiens) (P37231 whole entry, looked up): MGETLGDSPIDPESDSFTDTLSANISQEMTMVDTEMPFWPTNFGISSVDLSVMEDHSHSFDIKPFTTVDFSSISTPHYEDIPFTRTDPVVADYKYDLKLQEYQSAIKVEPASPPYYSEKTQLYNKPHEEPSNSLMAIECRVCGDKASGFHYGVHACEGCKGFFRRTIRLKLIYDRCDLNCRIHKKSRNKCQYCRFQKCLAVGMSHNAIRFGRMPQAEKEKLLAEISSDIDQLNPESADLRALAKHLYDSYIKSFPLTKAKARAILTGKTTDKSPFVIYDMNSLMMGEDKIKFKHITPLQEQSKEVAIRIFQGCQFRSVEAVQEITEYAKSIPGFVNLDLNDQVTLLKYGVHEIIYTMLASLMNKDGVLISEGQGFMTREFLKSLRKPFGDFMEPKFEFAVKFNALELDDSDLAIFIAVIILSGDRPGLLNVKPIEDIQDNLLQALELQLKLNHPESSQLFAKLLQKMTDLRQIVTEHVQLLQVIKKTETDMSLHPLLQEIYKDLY
# Sequence of Peroxisome proliferator-activated receptor alpha (Homo sapiens) (Q07869 whole entry, looked up): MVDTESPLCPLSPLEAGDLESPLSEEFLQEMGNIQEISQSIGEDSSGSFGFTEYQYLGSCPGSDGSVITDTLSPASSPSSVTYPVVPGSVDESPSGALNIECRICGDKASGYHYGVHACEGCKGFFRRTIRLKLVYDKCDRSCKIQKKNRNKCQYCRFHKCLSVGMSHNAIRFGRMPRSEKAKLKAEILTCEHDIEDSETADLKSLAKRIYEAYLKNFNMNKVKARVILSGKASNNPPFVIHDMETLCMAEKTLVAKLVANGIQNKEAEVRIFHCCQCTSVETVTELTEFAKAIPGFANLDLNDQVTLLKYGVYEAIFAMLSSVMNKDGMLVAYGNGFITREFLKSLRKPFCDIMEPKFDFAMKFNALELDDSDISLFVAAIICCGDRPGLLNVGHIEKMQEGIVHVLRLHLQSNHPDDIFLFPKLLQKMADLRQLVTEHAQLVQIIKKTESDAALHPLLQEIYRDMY
# Sequence of Glucocorticoid receptor (Homo sapiens) (P04150 whole entry, looked up): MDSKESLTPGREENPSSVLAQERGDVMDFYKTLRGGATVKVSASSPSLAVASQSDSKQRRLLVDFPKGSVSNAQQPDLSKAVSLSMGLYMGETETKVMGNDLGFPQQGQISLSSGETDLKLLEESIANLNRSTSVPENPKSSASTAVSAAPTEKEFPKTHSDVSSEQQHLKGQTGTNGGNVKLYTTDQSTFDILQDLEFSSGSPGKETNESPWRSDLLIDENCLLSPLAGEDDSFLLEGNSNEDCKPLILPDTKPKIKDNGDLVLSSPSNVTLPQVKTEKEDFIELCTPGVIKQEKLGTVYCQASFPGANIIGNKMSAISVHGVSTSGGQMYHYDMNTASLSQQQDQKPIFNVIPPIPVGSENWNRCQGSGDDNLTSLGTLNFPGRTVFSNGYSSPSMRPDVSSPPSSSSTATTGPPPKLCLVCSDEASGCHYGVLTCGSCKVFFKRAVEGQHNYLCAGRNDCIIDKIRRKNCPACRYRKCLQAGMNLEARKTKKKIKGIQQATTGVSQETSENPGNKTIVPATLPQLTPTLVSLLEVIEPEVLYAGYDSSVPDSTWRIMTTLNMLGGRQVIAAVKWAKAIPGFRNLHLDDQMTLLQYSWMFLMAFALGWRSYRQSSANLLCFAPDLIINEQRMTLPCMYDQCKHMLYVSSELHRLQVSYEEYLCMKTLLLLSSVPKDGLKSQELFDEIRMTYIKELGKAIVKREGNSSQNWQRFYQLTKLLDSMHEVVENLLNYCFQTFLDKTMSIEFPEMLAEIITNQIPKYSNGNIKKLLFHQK
smiles,measurement,setting,value
Cc1cc(Cl)ccc1OCC(=O)O,Potency,[1],inactive
same,Potency,[2],inactive
same,activation,[3],-0.462% (inactive) and -10.2% (inactive)
same,Potency,[4],inactive
same,activation,[5],-2.21% (inactive) and 11.1% (inactive)
same,Potency,[6],inactive
same,Potency,[7],inactive
same,Potency,[8],inactive
same,outcome,[9],inactive
same,max response,[10],-7.53%
same,Potency,[11],inactive
same,Potency,[12],inactive
same,max response,[13],-3.03% and 10.9%
same,max response,[14],3.77% (inactive) and -0.223% (inactive)
same,activity change % (negative = inhibition),[15],22.2% (inactive) and -4.04% (inactive)
same,activation,[16],-6.22% (inactive) and 0.0507% (inactive)
same,activation,[17],0.725% (inactive) and -1.61% (inactive)
same,max response,[18],0.459% (inactive) and -1.12% (inactive)
same,Potency,[19],inactive
same,max response,[20],17.3% (inactive) and -19.3% (inactive)
same,max response,[21],-1.7% (inactive) and -11.8% (inactive)
same,Potency,[22],inactive
same,max response,[23],-1.6% (inactive) and -6.7% (inactive)
same,outcome,[24],inactive
